# Source: PubChem
# Hits are enriched below; roughly 11% of the tested compounds scored in any of these assays.
# HTT ATP protect = Huntington cell model cytoprotection by ATP luminescence. PC12 HTT-Q103 induced, cytoprotection, ATP luminescence, 40 h. Potency, µM (titrated, usually from 56.4 µM), without a hit: cytoprotection (ATP increase), usual class: activators. 0.14% of 230,000 active; further: potency means the concentration at half of the fitted maximal effect; % of control where 0% means no effect; nearly all actives have a fitted effect of over 45% in size
#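 PC12 cells with ecdysone-inducible HTT exon 1 Q103-GFP, induced with 100 nM tebufenozide and co-treated with library compounds in a dose series (1536-well, 1500 cells/well). Cytoprotection read as ATP content by ATPlite luminescence.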
# HTT aggregate = reduces HttQ103-GFP aggregates in PC12 cells; PC12 HttQ103-GFP aggregates, Acumen cytometry, 40 h; Potency, µM (highest dose often 46.1 µM), inactives show at the highest dose activity change, negative = inhibition, usual class: inhibitors; 1.1% of 220,000 active; AID 1688; further: potency means the concentration at half of the fitted maximal effect; on the % scale 0 is the no-effect control and ±100 the full control effect; nearly all actives have a fitted effect of over 60% in size
#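 Aggregate formation scored by laser-scanning cytometer (488 excitation, 500–530 emission) in lysed PC12 cells expressing Q103-GFP after 100 nM tebufenozide induction; library tested in dose series, with ATPLite reagent added in the multiplex.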
# CBFb RUNX1 block = inhibitors of human CBF-beta and RUNX1 interaction; Q01196+Q13951; AlphaScreen CBFb-His/RUNX1-biotin binding, biochemical; Potency, µM (highest dose often 59.8 µM), without a hit: at the highest dose activity, negative = inhibition, usual class: inhibitors; 230,000 tested, under 10 active; AID 1477; further: % of control where 0% means no effect
# Target sequence (Q01196 whole entry, looked up): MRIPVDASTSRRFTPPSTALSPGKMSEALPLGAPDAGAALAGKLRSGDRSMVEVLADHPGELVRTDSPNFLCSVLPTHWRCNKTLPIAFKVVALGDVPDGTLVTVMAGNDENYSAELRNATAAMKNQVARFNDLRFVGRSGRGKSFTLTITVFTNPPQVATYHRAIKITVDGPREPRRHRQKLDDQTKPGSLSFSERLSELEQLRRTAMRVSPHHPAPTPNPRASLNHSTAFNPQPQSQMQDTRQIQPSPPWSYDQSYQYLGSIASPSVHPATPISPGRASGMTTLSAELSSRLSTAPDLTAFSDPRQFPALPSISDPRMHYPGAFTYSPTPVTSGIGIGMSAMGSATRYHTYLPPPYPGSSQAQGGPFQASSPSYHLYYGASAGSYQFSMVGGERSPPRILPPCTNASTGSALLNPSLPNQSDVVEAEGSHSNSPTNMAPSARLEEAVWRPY
# Target sequence (Q13951 whole entry, looked up): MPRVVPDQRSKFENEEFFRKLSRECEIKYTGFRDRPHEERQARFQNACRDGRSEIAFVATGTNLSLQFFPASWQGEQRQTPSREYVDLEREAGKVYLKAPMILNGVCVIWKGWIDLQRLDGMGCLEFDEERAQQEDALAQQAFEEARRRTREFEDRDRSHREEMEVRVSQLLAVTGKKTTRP
#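 Bead-based AlphaScreen assay; binding partners His-tagged CBF-beta and biotinylated RUNX1 at 30 nM each. Compound exposure 15 min after a 20-min protein preincubation; bead step 90 min; all steps at room temperature.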
# ALDH1A1 inh = ALDH1A1 (human) enzyme inhibition. 7.3% of 220,000 active. P00352. AID 1030. Purified ALDH1A1, NADH fluorescence, propionaldehyde substrate. Potency, µM (top dose mostly 75.3 µM), for inactives: top-dose activity, negative = inhibition, usual class: inhibitors; active means well fitted inhibition curve with a large enough effect, not every such curve was filed as active; inconclusive means small, poorly fitted or top-dose-only effect, or another doubt; inactive means no such curve, though single readings can be large or run the other way;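 further: potency means the concentration at half of the fitted maximal effect; plate controls were no enzyme wells and a reference inhibitor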
# HPGD block = blocks human HPGD enzyme activity. 4.3% of 150,000 active. P15428. purified HPGD, NADH fluorescence kinetic, PGE2 substrate. Potency, µM, for the others: at the highest dose activity change, negative = inhibition, usual class: inhibitors; active means well fitted inhibition curve with a large enough effect, not every such curve was filed as active; inconclusive means small, poorly fitted or top-dose-only effect, or another doubt; inactive means no such curve, though single readings can be large or run the other way; further: potency means the concentration at half of the fitted maximal effect; on the % scale 0 is the no-effect control and ±100 the full control effect
#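 NADH formation kinetics: reaction with 30 uM PGE2 and 1 mM NAD+ (final), 20 nM enzyme, Tris-HCl pH 8 with Tween 20, after 15 min compound preincubation at room temperature. Fluorescence change, last versus first of five reads.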
# PNC assembly inh = inhibitors of perinucleolar compartment assembly | PC3M PTB-GFP, PNC prevalence imaging, 16 h; stronger effect = lower value | activity change (PNC), negative = inhibition, % at 10 µM | 3.1% of 140,000 active | AID 2417;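 active means readout at or below -70, meaning at least 70% loss of cells showing the perinucleolar compartment, a nuclear body marking cancer cells; inconclusive means readout between -30 and a set limit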;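 further: plate controls were DMSO wells for no effect and camptothecin positive control wells for full effect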
#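 PC3M cells stably expressing PTB-GFP, 750–1000 cells/well, treated 16 h at 37 °C with compound (23 nl of library stock), in duplicate. After paraformaldehyde fixation and Hoechst stain, imaged at 20x; PNC prevalence scored by image analysis.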
# Starred values were filed as active, the others as inactive; ? = inconclusive; · = no result shown; [ ] = dose if it differs, or a comment. Unless noted, the call rests on the fitted dose curve; in most records, active means well fitted curve in the direction sought with a large enough effect; inconclusive means small, poorly fitted or top-dose-only effect, or another doubt; inactive means no such curve, though single readings can be large; an effect the other way counts as inactive or inconclusive.
SMILES,HTT ATP protect,HTT aggregate,CBFb RUNX1 block,ALDH1A1 inh,HPGD block,PNC assembly inh
COC(=O)[C@@]1(Cc2ccccc2)[C@H]2c3cc(C(=O)N4CCCC4)n(C)c3C[C@H]2CN1C(=O)c1ccccc1,-5%,·,·,2%,-6%,·
CCc1nc(SCC(=O)N2CCN(C(=O)c3ccco3)CC2)c2c3c(sc2n1)CCCC3,-16%[10 µM],?,-2%,28µM*,-27%,-22
C/C(Cn1cnc([N+](=O)[O-])n1)=N/NC(=O)COc1c(Cl)cc(Cl)cc1Cl,8%[10 µM],31%,-5%,?,-6%,12
OC1(c2cccnc2)CCN(Cc2nnnn2Cc2ccccc2)CC1,-1%,-8%,0%,16µM*,·,·
NC(=O)Cc1nc(-c2ccc(F)cc2)cs1,8%[10 µM],8%[9.22 µM],8%,·,·,·
O=C(CN1CCC(NC(=O)c2ccco2)CC1)Nc1ccccc1[N+](=O)[O-],5%[10 µM],-6%[9.22 µM],-5%,22µM*,·,·
CC/C=C1/OC(=O)c2ccccc21,-11%,·,23%[21.7 µM],?,-7%,·
CC1CCN(C(C(=O)Nc2ccc(C(C)C)cc2)c2ccc3c(c2)OCO3)CC1 (centres undefined),0%,20µM*,-1%,1%,-30%,?
NC(N)=N/N=C(\c1ccc(Cl)cc1)C1CC1,14%[10 µM],·,·,-9%[13.5 µM],-8%,·
COc1cc(OC)c(/C=N/NC(=O)Cn2nc([N+](=O)[O-])cc2C)c(OC)c1,10%[10 µM],-10%[9.22 µM],4%,·,·,·
COc1ccc2c(c1)cc(C(=O)O)n2C,0%,9%,3%,?,?,46
C=CCN(c1ccc(F)cc1)S(=O)(=O)c1cc(C(=O)OCC(=O)N(C)C2CCS(=O)(=O)C2)ccc1Cl (centres undefined),15%[10 µM],-31%[9.22 µM],6%,·,·,·
CN1CCN(S(=O)(=O)c2ccc(NC(=O)COc3ccccc3Cl)cc2)CC1,-10%[10 µM],-6%[9.22 µM],1%,3.2µM*,·,·
O=C(CCc1ccccc1)NCCSc1ccccc1,·,-1%,12%,-1%,·,·
COc1ccc2cc(CN(Cc3cccs3)Cc3nnnn3Cc3ccccc3)c(=O)[nH]c2c1,22%[10 µM],?,-8%,2µM*,-27%,25
COc1ccc(C2C3C(C)=NN=C3CC(C)(O)C2C(C)=O)cc1 (centres undefined),·,-13%,3%,9%,-2%,30
COC(=O)c1nnc(C(=O)N(C)Cc2ccccc2)c2[nH]c3ccccc3c12,-44%,·,-3%,?,-6%,·
CN(C)c1ncc2nc(-c3ccccc3)c(=O)n(Cc3cccs3)c2n1,-131%,·,·,?,·,·
CCc1ccc(N2C(=O)c3sc4nnc(C)c(=O)n4c3C2=O)cc1,0%,-1%,3%,5µM*,-20%,-6
CC(=O)NC(Cc1ccccc1C)C(=O)NC1CCN(C(=O)c2cccc(C)c2)CC1 (centres undefined),8%[10 µM],0%[9.22 µM],6%,20µM*,·,·
O=[N+]([O-])c1cc(Cl)ccc1N1CCCC1,3%[10 µM],0%[9.22 µM],-24%,?,·,·
COc1ccc(-n2nnc3c(SCC(=O)OCc4ccccc4)ncnc32)cc1,-27%,24%,4%,-1%,-2%,-2
CN(C1CCCCC1)S(=O)(=O)c1ccc(S(=O)(=O)N(CC(=O)Nc2ccccc2)C2CC2)cc1,-3%[10 µM],-1%[9.22 µM],6%,·,·,·
O=C(Nc1cccc(S(=O)(=O)N2CCOCC2)c1)c1ccc2c(=O)n3c(nc2c1)CCCCC3,-10%,-18%,-7%,5.6µM*,·,·
CC(C)C1NC(=S)N(C2CCCCC2)C1=O (centres undefined),·,23%,-1%,-23%,-25%,-17
SMILES,HTT ATP protect,HTT aggregate,CBFb RUNX1 block,ALDH1A1 inh,HPGD block,PNC assembly inh
COc1cc2ncnc(NCc3ccc(C)cc3)c2cc1OC,-19%[10 µM],35µM*,16%,?,-21%,?
CC1(C)CC(NC(=O)C23CCC(C)(C2Br)C3(C)C)CC(C)(C)N1 (centres undefined),-8%[10 µM],4%[9.22 µM],7%,?,·,·
COC(=O)[C@H]1C[C@@H]1[C@H](NC(=O)OCc1ccccc1)c1ccccc1,7%,15%,3%[2.36 µM],?,-13%,61
CC(=O)N(OCc1ccccc1)[C@@H]1c2cc(C#N)ccc2OC(C)(C)[C@H]1O,-188%,·,8%,2%,-1%,·
CC(C)(C)c1nnc2sc(SC/C(O)=C(\C#N)c3nc4ccccc4[nH]3)nn2c1=O,-36%,15%,-1%,?,20µM*,-95*
Cc1ccccc1NC(=S)NC1CCN(Cc2ccccc2)CC1,21%[10 µM],12%,3%,?,-7%,?
Cc1csc(NC(=O)CCCSc2nc3ccccc3s2)n1,-15%[10 µM],?,-10%,10µM*,14µM*,-5
CN1C(=S)N(c2cccnc2)C(=O)/C1=C\c1ccc(N(C)C)cc1,-4%[10 µM],7%,-9%,13µM*,·,·
O=C(CSc1ccccc1)NCc1ccco1,-1%[1.9 µM],-10%,7%,6%,28µM*,-5
CCNC(=S)NNC(=O)c1ccc(OC(F)F)cc1,3%,?,6%,4%,-12%,16
O=C(OCC(=O)N1CCCCC1)c1cc(NS(=O)(=O)c2ccc(Cl)c([N+](=O)[O-])c2)ccc1O,-1%[10 µM],-23%,-8%,-5%,8.9µM*,-2
Cc1cc(=O)[nH]c(SCCCOc2ccccc2Cl)n1,-18%,?,23%,?,-16%,5
CN(C1CCCCC1)S(=O)(=O)c1ccc(NC(=O)C2CCCCC2)cc1,-33%[10 µM],1.8µM*,-3%,-12%,-14%,-10
CCOc1ccc(-c2csc(N)c2C(=O)OC)cc1,-12%,-1%,-8%,22µM*,14µM*,47
CCSC1=C(C#N)C2(CCCC2)C(C#N)=C(N)N1,-27%[10 µM],-19%,-4%,?,?,-81*
COc1ccc2cc3c(N)nn(C(=O)c4ccc(F)cc4)c3nc2c1,-10%[10 µM],2.8µM*,5%,·,·,·
Cc1ccc(C(=O)OCC(=O)Nc2sc3c(c2C#N)CCC3)cc1,-6%[10 µM],5%,6%,25µM*,-9%,4
Cn1c2c(c(=O)c3ccccc31)CCC(C)(C)O2,·,5%,3%,5%,28µM*,?
CCOC(=O)c1ccc(N=c2ssnc2Cl)cc1,26%,?,-4%,2µM*,·,·
Cc1cc(C(F)(F)F)nc2c(Cl)c(C(C)(C)C)nn12,-5%[10 µM],-6%[9.22 µM],18%,15%,·,·
Nc1nc2ccc(C(=O)NCCOC(=O)C3CCCCC3)cc2s1,-5%[10 µM],13%[9.22 µM],-12%,10µM*,·,·
CC1(C)CC(=O)C(C=NCCN2CCOCC2)=C(O)C1,2%,8%[9.22 µM],4%,?,-12%,-96*
COc1ccc(-n2nc(C(=O)c3cccs3)cc(-c3nc4ccccc4[nH]3)c2=N)cc1,-11%[1.9 µM],11%,-25%,?,-3%,11
